Tests used:
Assay in all cases: growth inhibition (% activity, log2 RLU normalised to DMSO / staurosporine); higher = more growth inhibition
Conditions in all cases: 33 µM
DIPGX29 = system: DIPGX29 (H3.3 K27M diffuse intrinsic pontine glioma line)
How it was run: (§1)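 Approved drugs were tested in triplicate at a single final concentration of about 33 μM for 7 days at 37 °C, 5% CO2, on pHGG cell lines and H9-derived neural stem cells. Readout was CellTiter-Glo luminescence, log2-transformed and scaled per plate to % activity between solvent and positive control wells. The median over replicates gives the growth-inhibition value.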

DIPGX37 = system: DIPGX37 (H3.3 K27M diffuse intrinsic pontine glioma line)
How it was run: as §1

DIPGX7 = system: DIPGX7 (H3.3 K27M diffuse intrinsic pontine glioma line)
How it was run: as §1

DIPGX9 = system: DIPGX9 (diffuse intrinsic pontine glioma line)
How it was run: as §1

HGGX39 = system: HGGX39 (paediatric high-grade glioma line)
How it was run: as §1

HGGX6 = system: HGGX6 (H3.3 G34R paediatric high-grade glioma line)
How it was run: as §1

HNSC = system: HNSC
How it was run: as §1

SUDIPGIV = system: SUDIPGIV (diffuse intrinsic pontine glioma line)
How it was run: as §1

SUDIPGVI = system: SUDIPGVI (diffuse intrinsic pontine glioma line)
How it was run: as §1

SUDIPGXIII = system: SUDIPGXIII (diffuse intrinsic pontine glioma line)
How it was run: as §1

Row | SMILES | growth inhibition (DIPGX29) [%] | growth inhibition (DIPGX37) [%] | growth inhibition (DIPGX7) [%] | growth inhibition (DIPGX9) [%] | growth inhibition (HGGX39) [%] | growth inhibition (HGGX6) [%] | growth inhibition (HNSC) [%] | growth inhibition (SUDIPGIV) [%] | growth inhibition (SUDIPGVI) [%] | growth inhibition (SUDIPGXIII) [%]
1 | Nc1ccc(/N=N/c2ccccc2)c(N)n1 | -3.96 | -2.54 | 0.481 | -3.38 | -1.17 | -3.08 | 9.5 | -2.91 | -4.45 | 1.45
2 | Cc1nnc(C(C)C)n1C1C[C@H]2CC[C@@H](C1)N2CC[C@H](NC(=O)C1CCC(F)(F)CC1)c1ccccc1 (stereo in doubt) | 0.752 | 1.42 | 6.87 | 1.45 | 1.14 | -3.69 | 45.9 | -0.251 | -0.429 | -1.27
3 | CCC1(c2ccccc2)C(=O)NCNC1=O | -1.25 | 0.454 | 0.246 | -0.432 | 2.69 | -0.575 | 3.35 | -1.41 | 0.425 | 0.0763
4 | Nc1ncn(C2OC(CO)C(O)C2O)c(=O)n1 (stereo not given) | 3.4 | -0.711 | 5.91 | 7.54 | 4.31 | 1.61 | 55.5 | 16.7 | 0.0997 | -1.9
5 | NS(=O)(=O)c1cc2c(cc1Cl)N=CNS2(=O)=O | -2.49 | -1.85 | 0.251 | -2.53 | -3.41 | -3.61 | -4.62 | -3.95 | -5.67 | 0.373
6 | Nc1nc(N)nc(-c2cc(Cl)ccc2Cl)n1 | -2.22 | -3.47 | -1.19 | -0.993 | -0.32 | 0.13 | -4.65 | -1.63 | -0.709 | -0.715
7 | O=C1[C@@H]2[C@H]3CC[C@H](C3)[C@@H]2C(=O)N1C[C@@H]1CCCC[C@H]1CN1CCN(c2nsc3ccccc23)CC1 | -3.28 | 0.212 | 1.18 | -1.28 | 2.33 | 1.59 | 2.62 | -0.0151 | 0.346 | 2.16
8 | COc1cc2/c(=N/c3ccc(Br)cc3F)nc[nH]c2cc1OCC1CCN(C)CC1 | 11.5 | 2.67 | 4.34 | 7.45 | 11.1 | 10.7 | 9.55 | -1.09 | -4.91 | 0.39
9 | CN1CCCCC1CCN1c2ccccc2Sc2ccc([S+](C)[O-])cc21 (stereo not given) | -1.62 | 1.07 | -1.12 | -0.108 | -0.329 | -0.926 | 1.22 | -1.02 | -0.796 | 1.03
10 | CC(C)Cn1cnc2c(N)nc3ccccc3c21 | 0.9 | 3.11 | 0.885 | 0.567 | 1.26 | 2.84 | 0.687 | 0.0825 | 3.61 | 0.156
11 | O=C(CCCCCCC(=O)Nc1ccccc1)NO | 46.8 | 23.9 | 51.7 | 49.5 | 18.5 | 33.7 | 70.6 | 44.9 | 38.5 | 28
12 | Cc1cccc(C)c1OCC(=O)N[C@@H](Cc1ccccc1)[C@@H](O)C[C@H](Cc1ccccc1)NC(=O)[C@H](C(C)C)N1CCCNC1=O | -0.115 | 1.21 | -0.846 | 1.07 | -0.0767 | 1.3 | 0.148 | -2.8 | -1.16 | -0.606
13 | Cn1c(=O)c2c(ncn2CC2OCCO2)n(C)c1=O | 0.735 | 3.27 | 0.989 | 0.338 | 4.64 | -0.428 | 12.2 | 2.59 | 1.02 | 0.38
14 | CSc1nc2cc(Cl)c(Oc3cccc(Cl)c3Cl)cc2[nH]1 | 1.22 | -0.121 | -0.253 | 0.647 | 4.81 | 3.1 | -0.0294 | 2.29 | 1.54 | 2.86
15 | CCCCCCCCCCCCCCCCCCCCCCO | 0.193 | 0.0924 | -0.407 | 0.0399 | -0.179 | 0.445 | 1.03 | -1.18 | 1.92 | 1.68
16 | Clc1ccc(C(c2ccccc2Cl)C(Cl)Cl)cc1 (stereo not given) | -1.94 | -1.47 | -1.72 | -0.6 | -0.428 | -0.0252 | -1.09 | -1.24 | -1.05 | 1.43
17 | CN(C)CCc1c[nH]c2ccc(C[C@H]3COC(=O)N3)cc12 | -3.13 | -2.1 | 0.0297 | -2.64 | -3.04 | -3.73 | -3.71 | -3.68 | -7.46 | -1.12
18 | C[C@@H]1C[C@H]2[C@@H]3CCC4=CC(=O)C=C[C@]4(C)[C@@]3(Cl)[C@@H](O)C[C@]2(C)[C@@]1(OC(=O)c1ccco1)C(=O)CCl | 2.55 | 2.99 | 2.36 | 5.3 | 6.75 | 4.28 | 0.466 | 14.2 | 2.53 | -3.14

Row | SMILES | growth inhibition (DIPGX29) [%] | growth inhibition (DIPGX37) [%] | growth inhibition (DIPGX7) [%] | growth inhibition (DIPGX9) [%] | growth inhibition (HGGX39) [%] | growth inhibition (HGGX6) [%] | growth inhibition (HNSC) [%] | growth inhibition (SUDIPGIV) [%] | growth inhibition (SUDIPGVI) [%] | growth inhibition (SUDIPGXIII) [%]
19 | CN(C)CCCOc1nn(Cc2ccccc2)c2ccccc12 | 13.9 | -2.22 | 24.6 | 5.76 | 18.9 | 14.8 | 40.8 | 18.5 | -1.11 | 0.197
20 | COc1cc(C)c(/C=C/C(C)=C/C=C/C(C)=C/C(=O)O)c(C)c1C | 5.2 | -2.81 | 6.14 | 8.33 | 7.33 | 6.28 | 7.89 | 6.68 | 4.93 | 1.6
21 | C[C@H]1O[C@H](O[C@H]2[C@H](O)[C@@H](O)[C@@H](O[C@H]3[C@H](O)[C@@H](O)C(O)O[C@@H]3CO)O[C@@H]2CO)[C@H](O)[C@@H](O)[C@@H]1N[C@H]1C=C(CO)[C@@H](O)[C@H](O)[C@H]1O (stereo not given in full) | -1.13 | -1.58 | -0.631 | -1.81 | -1.75 | -0.366 | -2.81 | -2.71 | -0.59 | -0.463
22 | CC(C)(S)[C@@H](N)C(=O)O | 0.657 | -0.325 | 5.5 | -0.781 | 0.519 | -2.1 | 45.1 | -0.3 | 0.273 | -1.43
23 | CCOc1nc2cccc(C(=O)O)c2n1Cc1ccc(-c2ccccc2-c2noc(=O)[nH]2)cc1 | -0.219 | 0.379 | 0.841 | 0.153 | 0.215 | -1.71 | 0.888 | -0.526 | 1.43 | -1.07
24 | CCOc1ccccc1OC(c1ccccc1)C1CNCCO1 (stereo not given) | 0.58 | 2.23 | -0.477 | 1.96 | 0.0675 | 0.362 | -1.38 | -0.307 | -0.0566 | 0.138
25 | C[C@@H]1C/C=C/C=C/C=C/C=C/[C@H](O[C@@H]2O[C@H](C)[C@@H](O)[C@H](N)[C@@H]2O)C[C@@H]2O[C@](O)(C[C@@H](O)C[C@H]3O[C@@H]3/C=C/C(=O)O1)C[C@H](O)[C@H]2C(=O)O | 1.2 | 2.42 | 1.64 | 1.2 | 1.86 | 0.734 | -0.468 | 0.119 | 3.23 | 0.668
26 | CCN(CC)CCNC(C(=O)OCCC(C)C)c1ccccc1 (stereo not given) | 2 | -0.0996 | 4.26 | 1.08 | 0.0597 | 0.247 | 74.6 | 1.14 | -6.42 | 2.01
27 | COc1cccc2c1C(=O)c1c(O)c3c(c(O)c1C2=O)C[C@@](O)(C(C)=O)C[C@@H]3O[C@H]1C[C@H](N)[C@H](O)[C@H](C)O1 | 55.5 | 56.5 | 54.9 | 43.6 | 53 | 56.3 | 62.2 | 57.2 | 46.8 | 66.3
28 | COc1ccc(C2C(=O)c3ccccc3C2=O)cc1 | -0.495 | 1.03 | -0.141 | 0.658 | -0.413 | 1.25 | 2.05 | -1.32 | -1.7 | 1.54
29 | CC(=O)OCC(CCn1cnc2cnc(N)nc21)COC(C)=O | -2.6 | -4.6 | -0.979 | -2.76 | -5.59 | -3.73 | 33.5 | -3.45 | -13 | 2.17
30 | CC[C@@H](CO)NCCN[C@@H](CC)CO | -4.2 | -0.485 | -2.38 | -2.09 | -0.115 | -2.97 | -1.6 | -3.04 | -1.42 | -0.832
31 | C=C1c2cccc(O)c2C(O)=C2C(=O)[C@]3(O)C(O)=C(C(N)=O)C(=O)[C@@H](N(C)C)[C@@H]3[C@@H](O)[C@H]12 | -0.484 | 2.83 | -0.0391 | -1.06 | 2.68 | -0.509 | 0.179 | 2.28 | -1.04 | 1.14
32 | O=C1OC(CN2CCOCC2)CN1/N=C/c1ccc([N+](=O)[O-])o1 (stereo not given) | -1.53 | 1.22 | -0.714 | -0.52 | -0.169 | 0.852 | -1.5 | -2.29 | -0.066 | -18.3
33 | CC(=O)Oc1ccccc1C(=O)Nc1ncc([N+](=O)[O-])s1 | 0.503 | 4.15 | 3.15 | 1.52 | 3.31 | 1.98 | 7.17 | 3.07 | 1.06 | 63.6
34 | CC(=O)O[C@H]1C(=O)[C@@]2(C)[C@H]([C@H](OC(=O)c3ccccc3)[C@]3(O)C[C@H](OC(=O)[C@H](O)[C@@H](NC(=O)c4ccccc4)c4ccccc4)C(C)=C1C3(C)C)[C@]1(OC(C)=O)CO[C@@H]1C[C@@H]2O | 9.71 | 8.37 | 6.36 | 22 | 32.7 | 16.2 | 60.4 | 25.9 | 6.74 | 6
35 | CN[C@@H]1[C@H](O)[C@H](NC)[C@H]2O[C@@]3(O)C(=O)C[C@@H](C)O[C@H]3O[C@@H]2[C@H]1O | 1.24 | 1.47 | 0.532 | 2.81 | 1.18 | -0.547 | 3.02 | 0.676 | 2.4 | 0.316

Source: the supplement of paper PMC8253809
